# Test results from PubChem BioAssay AID434970 (Sanford-Burnham Center for Chemical Genomics, 2010).
# Among all 11,000 compounds or so, about 310 (2.8%) were called active. No stated cut-off is given here; in the data, active means activity change below about -85%; inactive means the rest. What follows is part of a selection rich in actives, with near analogues and random picks from the rest.
# Test system: intestinal alkaline phosphatase [Mus musculus]
# Test: mouse intestinal phosphatase enzyme activation – biochemical, luminescence, single concentration, confirmation (AID 434970)
# Settings: purified mouse IAP, CDP-Star luminescence, 30 min, at 10 µM; activation factor: measured here: IAP activation factor, stronger effect = higher value; activity change, negative = activation: stronger effect = lower value
SMILES,activation factor,"activity change, negative = activation"
Cc1ccc(NC(=S)NC2CCSc3ccccc32)cc1 (configuration not stated),1.37,-36.6% (inactive)
Cc1noc(C)c1S(=O)(=O)Nc1ccc(C(=O)NC2CCCCCC2)cc1,1.07,-7.15% (inactive)
COc1ccc(Nc2nc(N)nc(CSc3nccc(C)n3)n2)cc1,1.04,-3.9% (inactive)
Cc1ccc(CC(NC(=O)C2CCCCC2)C(=O)O)cc1 (configuration not stated),1.07,-6.55% (inactive)
O=C(NNS(=O)(=O)c1ccc(Cl)cc1)C1CCN(Cc2ccccc2)CC1,1.1,-9.8% (inactive)
Cn1cc(NC(=O)Nc2ccc(C(F)(F)F)cc2)c(C(F)(F)F)n1,1.86,-86.1% (inactive)
Cc1cccc(-n2c(SCC(=O)Nc3ccc4c(c3)OCO4)nnc2-c2ccoc2C)c1,1.03,-2.65% (inactive)
Cn1c(Cn2cnc3ccccc32)nnc1SCC(=O)CC(=O)Nc1ccccc1,0.996,0.45% (inactive)
O=C(CCc1nc2ccccc2c(=O)[nH]1)NC1CCN(Cc2ccccc2)CC1,0.905,9.55% (inactive)
COC(=O)c1sc2ncn(-n3c(C)ccc3C)c(=O)c2c1C,1.03,-3.25% (inactive)
COc1cccc(NC(=O)NC2CCCCCCC2)c1,2.67,-167% (active)
Cc1ccc(S(=O)(=O)N2C[C@@H]3[C@H]4CC[C@H](C4)[C@@H]3[C@@H](C)[C@@H]2c2ccn([Si](C(C)C)(C(C)C)C(C)C)c2)cc1,0.986,1.35% (inactive)
CCOC(=O)c1[nH]c(C)c(CN(CCc2ccccc2)C(=O)CCC(=O)O)c1C,0.977,2.3% (inactive)
O=C(O)CCN1C(=O)NC2(CCCC2)C1=O,1.15,-15.3% (inactive)
Cc1cccc(NC(=S)NC2CC3CCCC(C2)N3CC(C)C)c1 (configuration not stated),2.45,-145% (active)
CCN(CC)c1ccc(NC(=O)c2cccc(OC)c2)c(C)c1,0.97,3.05% (inactive)
O=C(Nc1ccc(Br)cc1)Nc1ccccc1F,1.81,-81.1% (inactive)
C=CCn1c(=O)c2ccccc2n2c(Sc3nnnn3-c3ccccc3)nnc12,1,-0.35% (inactive)
COCCn1c(SCC(=O)Nc2nc3ccccc3s2)nnc1-c1ccoc1C,0.944,5.6% (inactive)
CCCCNC(=O)C(C1CCCCC1)N(CCN(C)C)C(=O)CCCN1C(=O)NC(c2ccc(-c3ccccc3)cc2)C(C(=O)OCc2ccccc2)=C1C (configuration not stated),2.49,-148% (active)
COc1ccc(C2=NOC(Cn3nc(-c4ccccc4)cc3C(=O)NCc3cccs3)C2)cc1 (configuration not stated),1.82,-81.5% (inactive)
S=C(NCc1ccc(Cl)cc1Cl)Nc1ccccc1,1.41,-41% (inactive)
Cc1onc(-c2ccccc2)c1NC(=O)Nc1ccc(OC(F)F)cc1,1.48,-47.9% (inactive)
COc1cccc(-c2cc(C(F)(F)F)n3ncc(C(=O)NCC4CCCO4)c3n2)c1 (configuration not stated),1.05,-4.65% (inactive)
O=C(Cc1cccs1)Nc1nnc(CCc2ccccc2)s1,1.15,-14.7% (inactive)
COc1ccc(Cc2nc3ccc(C(=O)NCc4ncc(C)[nH]4)cc3o2)cc1OC,0.927,7.3% (inactive)

SMILES,activation factor,"activity change, negative = activation"
Cc1ccc(OCCCC(=O)Nc2nncs2)cc1,1,-0.3% (inactive)
S=C(NCc1ccccc1)NCc1ccc(CNC(=S)NCc2ccccc2)cc1,1.39,-39.4% (inactive)
COc1ccc(-c2cc(C(=O)Nc3cc(C)nn3-c3ccccc3)no2)cc1,0.921,7.9% (inactive)
Cc1onc(-c2ccccc2)c1CNC(=O)Nc1ccc(C(F)(F)F)cc1,1.99,-99.1% (active)
C=CCNC(=O)c1nc2ccccc2s1,0.92,8% (inactive)
Cc1[nH]ccc(=O)c1OCc1c(Cl)cccc1Cl,0.957,4.3% (inactive)
Cc1ccc(NC(=O)C2CC(=O)n3c(nc4ccccc43)N2)cc1Cl (configuration not stated),2.25,-125% (active)
Cc1ccc2[nH]c3c(NCc4ccccc4)ncnc3c2c1,2.49,-149% (active)
Cc1ccc(-c2csc(N)n2)s1,0.219,78% (inactive)
O=c1oc2cc(OCc3ccc([N+](=O)[O-])cc3)ccc2c2c1CCCC2,0.909,9.15% (inactive)
CC(C)(C)c1ccc(OCc2nc(-c3ccccn3)no2)c(Br)c1,0.924,7.55% (inactive)
O=C(Nc1ccc(Cl)c(Cl)c1)Nc1cc(C(=O)N2CCOCC2)ccc1N1CCCCC1,2.67,-167% (active)
CCOc1ccccc1N1CCN(S(=O)(=O)c2ccc3c4c(cccc24)C(=O)N3)CC1,0.442,55.8% (inactive)
Cc1ccc(C)c(CN2CCC(n3nccc3NC(=O)CCCc3ccccc3)CC2)c1,2.31,-131% (active)
COC(=O)c1ccc(NC(=O)Nc2ccc(C)cc2)cc1,2.15,-115% (active)
O=C1/C(=C/c2ccco2)CCc2ccccc21,1.04,-4% (inactive)
Cc1ccc(C(=O)NC(Cc2cccc(C(F)(F)F)c2)C(=O)O)cc1 (configuration not stated),1.14,-13.9% (inactive)
COc1cc(NC(=O)NCC2CCN(Cc3ccccc3C)CC2)cc(OC)c1OC,2.9,-190% (active)
CC(C)N1CC2=C(OC(N)=C(C#N)C2c2cccnc2)/C(=C/c2cccnc2)C1 (configuration not stated),0.917,8.3% (inactive)
COc1ccc(C2=NOC(Cn3nc(-c4ccccc4)cc3C(=O)NCc3cccc(C(F)(F)F)c3)C2)cc1 (configuration not stated),1.83,-83.5% (inactive)
CC(C)S(=O)(=O)c1csc(NC(=O)Nc2ccc(Cl)cc2)c1Cl,2.16,-116% (active)
S=C(NCc1ccccc1)NC1CCCc2ccccc21 (configuration not stated),1.87,-86.8% (inactive)
COc1cccc(NS(=O)(=O)Cc2ccccc2)c1,0.904,9.6% (inactive)
NC(=O)CSc1nnc(-c2ccncc2)n1CCc1ccccc1,1.05,-5.05% (inactive)
CC(C)N(C(=O)[C@H]1C[C@H](CC(=O)NCCCn2ccnc2)C(=O)N2CCc3c([nH]c4cc(CCC(=O)N(C)C)ccc34)[C@]12C)C(C)C,0.995,0.5% (inactive)
C#CCOCCOCCOCCNc1nc(N2CCN(C(=O)CCCCCCCCCCNC(=O)[C@H]([C@@H](C)CC)n3cc(CCCCN=C(N)N)nn3)CC2)nc(N2CCN(C(=O)CCCCCCCCCCNC(=O)[C@H](CCCCN)n3cc(C[C@@H](C)CC)nn3)CC2)n1,8.58,-758% (active)

SMILES,activation factor,"activity change, negative = activation"
CCOC(=O)CN(C(=O)CN1CCC(n2nnc3cc(C)ccc32)CC1)c1ccccc1,0.982,1.8% (inactive)
CCCCOc1ccc(NC2=NC3(CCCCC3)N=C(N)N2)cc1,5.53,-453% (active)
CCN1Cc2cc(OC)ccc2-c2ccccc2S1(=O)=O,1.15,-14.7% (inactive)
CC[C@]12c3[nH]c4cc(CCC(=O)N(C)C)ccc4c3CCN1C(=O)[C@@H](CC(=O)NCCN1CCOCC1)C[C@@H]2C(=O)N1CCN(C(=O)C2CC2)CC1,1.07,-6.6% (inactive)
Cc1nc(CC(=O)Nc2nc(-c3ccccc3)cs2)cs1,0.961,3.9% (inactive)
COc1ccc2c(c1OC)C(=O)N(c1ccc(C)c(C)c1)C2=O,0.976,2.45% (inactive)
C[C@@H]1CN([C@@H](C)CO)C(=O)c2cc(NC(=O)Nc3ccc4c(c3)OCO4)ccc2O[C@H]1CN(C)S(=O)(=O)c1ccc(F)cc1,1.65,-64.8% (inactive)
CCSc1sccc1C1C(C#N)=C(N)N(c2cccnc2)C2=C1C(=O)CCC2 (configuration not stated),0.703,29.8% (inactive)
Clc1ccc(-n2nnnc2-c2cnc(-c3ccncc3)nc2-c2cccs2)cc1,0.877,12.4% (inactive)
C=CCc1cc(Cl)ccc1OC(=O)Nc1cccc(Cl)c1,2.05,-105% (active)
O=C(NCC(=O)N(c1ccccc1)C(C(=O)NC1CCCCC1)c1ccncc1)c1ccco1 (configuration not stated),1.01,-1.1% (inactive)
CCCCC(=O)Nc1ccc(F)c(Cl)c1,1.05,-5.3% (inactive)
CCOC(=O)c1c(C)[nH]c(C(=O)CSc2nnc(CC(C)c3ccccc3)o2)c1C (configuration not stated),0.943,5.7% (inactive)
Cc1ccc(NC(=O)N2CCC(NC(=O)c3ccccc3C)CC2)cc1,0.993,0.7% (inactive)
Cn1c(COc2ccc3ccccc3c2)nnc1SCC(=O)O,0.952,4.85% (inactive)
O=C(Cn1nnc(-c2ccc(Cl)cc2)n1)NC1CC2CCC1C2 (configuration not stated),1.15,-15.3% (inactive)
COc1ccc(C(CCN2CCOCC2)c2c(OC)cc(OC)c3c(-c4ccccc4)cc(=O)oc23)cc1 (configuration not stated),1.07,-7.05% (inactive)
Cc1onc(-c2ccccc2)c1CNC(=O)Nc1cccc(Cl)c1,2.33,-133% (active)
Fc1ccccc1CNC(=S)Nc1ccc(Cl)cc1,1.38,-38.1% (inactive)
CC(=O)Nc1cccc(NC(=O)Nc2ccc(C(C)=O)cc2)c1,1.13,-13.4% (inactive)
COc1ccccc1NC(=O)CCNS(=O)(=O)c1ccc2[nH]c(=O)oc2c1,0.265,73.5% (inactive)
Cc1c(C(=O)N2CCN(c3ncccn3)CC2)sc2nc3n(c(=O)c12)CCCC3,1.11,-11.4% (inactive)
Cc1ccc(OCCn2cnc3c(N)ncnc32)cc1,0.932,6.8% (inactive)
CCOc1ccccc1N(CC(=O)NC1CCCCC1)S(C)(=O)=O,0.972,2.85% (inactive)
